{
  "source": "the supplement of paper PMC11577813",
  "about": "“Eurasian spruce bark beetle detects lanierone using a highly expressed specialist odorant receptor, present in several functional sensillum types” (BMC Biology, 2024)",
  "note": "± gives the standard deviation of the averaged measurements.",
  "data": [
    {"tested_on": "ipsdienol A-neuron OSN class", "assay": "net action potential response of A-neuron (blank-subtracted) (spikes/s (Hz)); higher = stronger excitation", "conditions": "10 µg on filter paper; neuron: A neuron (large spike amplitude)", "protocol": "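Single sensillum recordings from antennal olfactory sensilla of live adult Ips typographus. Each compound was 10 µg in paraffin oil on filter paper, delivered as a 0.5 s puff. Net response = spikes in the first 0.5 s of response minus the 0.5 s pre-stimulus count, doubled to give Hz, with blank response subtracted. Values are for the large-spike A-neuron class of each of seven sensillum types that co-house the lanierone B-neuron; N = 1-4 sensilla, averaged.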", "values": [
      {"compound": "Cc1ccccc1", "note": "[Toluene]", "net action potential response": "-1.33 ± 5"},
      {"compound": "O=Cc1ccccc1", "note": "[Benzaldehyde]", "net action potential response": "2 ± 4"},
      {"compound": "C=CCc1ccc(OC)cc1", "note": "[Estragole]", "net action potential response": "2.67 ± 1.1"}
    ]}
  ]
}
